Cruzain inh Det: qHTS Assay for Promiscuous and Specific Inhibitors of Cruzain (with detergent); Cruzipain (Trypanosoma cruzi), P25779; purified cruzain, Z-FR-AMC fluorescence, 0.01% Triton; Potency, µM, inactives show max response, negative = inhibition, actives largely listed as inhibitors; 200,000 compounds, 0.43% hits; AID 1478, 2009;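 also: plate controls were neutral wells for no effect and buffer without enzyme for full effect; nearly all actives have a fitted effect of over 40% in size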
Target sequence (P25779 123-467 limits assumed): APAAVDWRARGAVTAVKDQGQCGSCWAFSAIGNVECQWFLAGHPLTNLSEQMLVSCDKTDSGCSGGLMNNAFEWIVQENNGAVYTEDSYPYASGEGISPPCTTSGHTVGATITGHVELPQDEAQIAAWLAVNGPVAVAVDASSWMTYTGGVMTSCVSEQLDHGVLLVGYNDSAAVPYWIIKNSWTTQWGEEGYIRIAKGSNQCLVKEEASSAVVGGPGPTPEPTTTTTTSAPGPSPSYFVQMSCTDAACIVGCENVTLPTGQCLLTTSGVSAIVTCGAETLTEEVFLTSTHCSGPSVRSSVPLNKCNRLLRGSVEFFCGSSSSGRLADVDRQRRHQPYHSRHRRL
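Cruzain (1.5 nM) preincubated 15 min at RT with compound in 100 mM sodium acetate pH 5.5, 5 mM DTT, 0.01% Triton X-100. Reaction started with 2 uM Z-FR-AMC; AMC fluorescence (ex 360/em 450 nm) change over 60 s gave rate.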
Cruzain noTriton: qHTS Assay for Promiscuous and Specific Inhibitors of Cruzain (without detergent). Potency, µM, for inactives: max response, negative = inhibition, hits mostly inhibitors. Cruzipain (Trypanosoma cruzi), P25779. 200,000 compounds, 2.3% hits. purified cruzain, Z-FR-AMC fluorescence, no detergent;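 also: plate controls were enzyme without inhibitor for no effect and buffer without enzyme for full effect; nearly all actives have a fitted effect of over 40% in size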
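Purified cruzain at 1.5 nM, pre-incubated 15 min with compound at room temperature in 100 mM sodium acetate pH 5.5, 5 mM DTT, 0.00005% Triton X-100. Reaction started with 2 uM Z-FR-AMC; AMC fluorescence increase over 60 s gives rate.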
NS1 inh: qHTS Assay for Inhibitors of Influenza NS1 Protein Function; Potency, µM (doses to about 46.1 µM), for the others: top-dose activity, positive = more growth; 270,000 compounds, 0.4% hits; AID 2326, 2010; calls by dose curve; also: actives are rising curves; nearly all actives have a fitted effect of over 50% in size
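Growth recovery, yeast-based: influenza A NS1 expressed in S. cerevisiae causes slow growth, and suppressors are detected by OD600. The parent strain without NS1 is used as positive control.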
* hit, by the source's call. Shown is part of a subset that was picked to be rich in hits. Unless noted, calls follow the shape of the dose curve; as a rule, active = well fitted curve in the direction sought with a large enough effect; inconclusive = small, poorly fitted or top-dose-only effect, or another doubt; inactive = no such curve, though single readings can be large; an effect the other way counts as inactive or inconclusive. Potency is read from the fitted curve at half-maximal effect.

What do the screens show for `CCOC(=O)C1CCCN(C(=O)c2ccc3c(c2)N(Cc2ccccc2F)C(=O)c2ccccc2S3=O)C1` (stereo not given)?
Cruzain inh Det: 2%; Cruzain noTriton: 12%

How did COc1ccc(NC(=O)c2ccc3c(c2)c(C)c(C)n3Cc2ccc(F)cc2)cc1 do in these assays?
Cruzain inh Det: 1%; Cruzain noTriton: inconclusive

What do the screens show for `Cc1nc(NC2CCCCC2)c2nc(-c3ccccc3)n(CCN3CCCC3)c2n1`?
Cruzain inh Det: -1%; Cruzain noTriton: -4%

Results for CCn1c2ccccc2c2cc(/C=N/NC(=O)c3ccc(O)cc3)ccc21 ?
Cruzain inh Det: inconclusive; Cruzain noTriton: 25µM*; NS1 inh: inconclusive

Results for O=C(Nc1ccc(N2CCCC2)c(Cl)c1)c1ccc(Br)o1 ?
Cruzain inh Det: -14%; Cruzain noTriton: 10µM*; NS1 inh: 5%

Results for O=C(NCCc1ccc(Cl)cc1)c1cc2c(s1)-c1ccccc1OC2 ?
Cruzain inh Det: -22%; Cruzain noTriton: inconclusive

Results for CCn1cc(C(=O)OCC(=O)Nc2cc(OC)cc(OC)c2)c(=O)c2ccc(C)nc21 ?
Cruzain inh Det: -3%; Cruzain noTriton: 5%

Results for CCNS(=O)(=O)c1ccc(C)cc1 ?
Cruzain inh Det: 5%; Cruzain noTriton: -4%

How did C=CCNC(=O)c1ccc(-c2nc(-c3ccc(Cl)cc3Cl)cs2)cc1 do in these assays?
Cruzain inh Det: 4%; Cruzain noTriton: -15%; NS1 inh: 13%

Results for O=C(NC(=S)Nc1nc2c(s1)CCCC2)c1ccc(C(=O)c2ccccc2)cc1 ?
Cruzain inh Det: 0%; Cruzain noTriton: 25µM*; NS1 inh: 12%

How did COc1cccc(C(=O)N2CCc3c([nH]c4ccccc34)C2c2ccc(SC)cc2)c1 (stereo not given) do in these assays?
Cruzain inh Det: 5%; Cruzain noTriton: 19%

What do the screens show for `CCCc1ccc(-c2cc(C(=O)N/N=C/c3ccc([N+](=O)[O-])o3)c3ccccc3n2)cc1`?
Cruzain inh Det: -2%; Cruzain noTriton: 16µM*; NS1 inh: 0%

Results for CC1=C(C)CS(=O)N(S(=O)(=O)c2ccccc2)C1 (stereo not given) ?
Cruzain inh Det: -26%; Cruzain noTriton: -24%; NS1 inh: 23%

How did Cc1cccc(CNC(=O)c2ccc3c(c2)c(C)c(C)n3Cc2ccccc2)c1 do in these assays?
Cruzain inh Det: 2%; Cruzain noTriton: inconclusive

What do the screens show for `Cc1nc2cnc(Oc3ccccc3)nc2n(Cc2cccs2)c1=O`?
Cruzain inh Det: -3%; Cruzain noTriton: -15%

How did Cc1ccc(C(=O)N2CCc3cc(CNC(=O)CSc4ccccc4)ccc32)cc1 do in these assays?
Cruzain inh Det: -3%; Cruzain noTriton: -13%

What do the screens show for `COc1ccc(-c2cc(C(F)(F)F)nc(SCC(=O)Nc3sc4c(c3C#N)CCC4)n2)cc1`?
Cruzain inh Det: -11%; Cruzain noTriton: 13µM*; NS1 inh: 13%

What do the screens show for `COc1ccc(Cl)cc1NC(=O)c1cc(-c2ccccc2O)n[nH]1`?
Cruzain inh Det: -2%; Cruzain noTriton: 10µM*; NS1 inh: inconclusive

Results for CC1CCC(Nc2nc3c(-c4cccc(C(F)(F)F)c4)nnn3c3ccccc23)CC1 (stereo not given) ?
Cruzain inh Det: -1%; Cruzain noTriton: 16%

Results for CCOc1ccc2oc(=O)cc(CN3CCN(Cc4ccc(F)cc4)CC3)c2c1 ?
Cruzain inh Det: -2%; Cruzain noTriton: 5%

How did CCC1(C)Cc2ccccc2-c2c1c(=O)n(Cc1ccccc1)c1nnnn21 (stereo not given) do in these assays?
Cruzain inh Det: 5%; Cruzain noTriton: inconclusive; NS1 inh: 7%

Results for COc1ccccc1N1CCN(S(=O)(=O)c2cc(C(=O)Nc3ccc(Oc4ccccc4)cc3)ccc2F)CC1 ?
Cruzain inh Det: 0%; Cruzain noTriton: 7.9µM*

How did N#CCC(=N)N1CCN(c2ccccc2Cl)CC1 do in these assays?
Cruzain inh Det: -3%; Cruzain noTriton: 25µM*; NS1 inh: -4%

How did COc1ccc(C(=O)N/N=C/c2cc(Br)ccc2O)cc1OC do in these assays?
NS1 inh: -4%

How did Cc1onc(-c2ccccc2Cl)c1C(=O)Nc1nnc(-c2ccc(Cl)cc2Cl)s1 do in these assays?
Cruzain inh Det: -2%; Cruzain noTriton: inconclusive; NS1 inh: 20%

How did Oc1nc(Nc2ccc(Cl)cc2Cl)sc1/C=C1\C=Nc2ccccc21 do in these assays?
Cruzain inh Det: -6%; Cruzain noTriton: 25µM*; NS1 inh: 13%

Results for O=C(Nc1ccccc1)c1ccc(-c2ccc(Br)cc2)o1 ?
Cruzain inh Det: -8%; Cruzain noTriton: -7%; NS1 inh: -1%

What do the screens show for `COc1ccc(-c2noc(-c3cc(C(C)C)[nH]n3)n2)cc1`?
Cruzain inh Det: -5%; Cruzain noTriton: 14%

How did Cc1ccc(N2CC(C(=O)Nc3nnc(SCC(=O)Nc4cc(C)on4)s3)CC2=O)cc1 (stereo not given) do in these assays?
Cruzain inh Det: 0%; Cruzain noTriton: 7.9µM*; NS1 inh: 14%

How did Cc1cccc(N2CCN(S(=O)(=O)c3ccc(F)c(C(=O)Nc4cccc(Cl)c4C)c3)CC2C)c1 (stereo not given) do in these assays?
Cruzain inh Det: 1%; Cruzain noTriton: 13µM*

What do the screens show for `Cc1cc(N2CCCCC2)nc2ccc(NC(=O)CCC(=O)N3CCN(c4cccc(Cl)c4)CC3)cc12`?
Cruzain inh Det: 16µM*; Cruzain noTriton: inconclusive

What do the screens show for `Cc1c(Cl)cccc1NC(=O)CSc1ncc(S(=O)(=O)c2ccc(C(C)C)cc2)c(=O)[nH]1`?
Cruzain inh Det: 28µM*; Cruzain noTriton: inconclusive

How did O=C(Nc1cccc(NC(=O)c2ccc(-c3ccc(Br)cc3)o2)c1)c1ccccc1 do in these assays?
Cruzain inh Det: -12%; Cruzain noTriton: 5µM*; NS1 inh: 2%

What do the screens show for `Nc1nc(SCC(=O)c2ccc(Br)cc2)c2[nH]cnc2n1`?
Cruzain inh Det: -3%; Cruzain noTriton: -9%; NS1 inh: -2%

How did Cc1cc(N2CCC(C)CC2)nc2ccc(NC(=O)CCC(=O)N3CCN(c4cccc(C(F)(F)F)c4)CC3)cc12 do in these assays?
Cruzain inh Det: 13µM*; Cruzain noTriton: inconclusive

How did Cc1cc(NC(=O)c2cc(-c3ccc(C)s3)nc3ccccc23)no1 do in these assays?
Cruzain inh Det: -8%; Cruzain noTriton: -1%; NS1 inh: 6%

How did O=C1C2=C(C(=O)c3ccccc31)C1O[C@](c3ccsc3)(Cc3ccccc31)O2 do in these assays?
NS1 inh: 9%

Results for CC1=NN2C(=N)/C(=C\c3cc(C)n(-c4cccc(C)c4)c3C)C(=O)N=C2S1 ?
NS1 inh: 13%

Results for COc1ccc(Br)cc1CNC(=O)CCCn1c(=O)c2cccn2c2ccccc21 ?
Cruzain inh Det: -2%; Cruzain noTriton: -3%

How did C[C@H]1C=C2C=C[C@H](C)[C@H](CC[C@@H]3C[C@@H](O)CC(=O)O3)[C@H]2[C@@H](OC(=O)[C@@H](C)CCO)C1 do in these assays?
Cruzain inh Det: -10%; Cruzain noTriton: inconclusive

High-throughput results as filed in PubChem.
